About 79,000 compounds went through this panel and 15% of them were active in at least one assay; those are over-represented in the sample as a whole. A number with no mark means an inactive call. Rule as the data show it: active = growth inhibition above about 70%; inactive = the rest.

The first test can be described thus: NCI Yeast Anticancer Drug Screen. Data for the bub3 strain (AID 167). The conditions noted are these: S. cerevisiae bub3 mutant strain, at 50.0 µM, active compounds read high. In a few lines: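 Inhibition values come from growth of compound-treated mutant yeast normalised to vehicle-treated controls.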
Turning to `C=CCCCCCCCCC(=O)NCC1CCCCO1` (stereo unspecified), the growth inhibition is 10.1%.

Turning to `N#C/C(=C\c1ccc(C#N)cc1)C(=O)O`, the growth inhibition was -14.4%.

For the compound `CCOC(=O)C(NC(=O)Cc1ccccc1)C(=O)OCC`, the growth inhibition is 14.9%.

Take `Cc1ccc2c(c1)C(c1ccccc1)(c1ccccc1)OC2`: the growth inhibition is 10.4%.

As for `N#CCCN(CCC#N)c1ccc(/C=C2\N=C(CN3C(=O)c4ccccc4C3=O)OC2=O)cc1`, the growth inhibition is 0.05%.

For the compound `c1ccnnc1`, the growth inhibition is -0.4%.

With `CCc1ccc(O[Si](C)(C)C)cc1`, the growth inhibition is -21.9%.

On to `c1ccc(SCCP(CCP(c2ccccc2)c2ccccc2)c2ccccc2)cc1` (stereo unspecified), for which the growth inhibition was 37.8%.

Take `C/C(N=NS(=O)(=O)c1ccc(C)cc1)=C1\C=CC=CN1O`: the growth inhibition is -2.85%.

As to `Cc1c(C(=O)O)[nH]c(=O)[nH]c1=O`, the growth inhibition is -0.35%.

As for `COC(=O)c1sc(C(=O)OC)c2c1CSC2`, the growth inhibition was -8%.

On to `c1ccc(Cn2cccc2N=Nc2ccccc2)cc1`, for which the growth inhibition is -4%.

In the case of `O=COCCc1ccccc1`, the growth inhibition is -8.15%.

As to `O=C(O)CCc1ccc(NC(=O)CCl)cc1`, the growth inhibition is 5.45%.

As for `O=C(/C=C/c1ccccc1)NC1C=Nc2ccc(Cl)cc2NC1=O` (stereo unspecified), the growth inhibition is 28.2%.

`C/C=C/c1ccc(O)c(OC)c1`: the growth inhibition was -3.25%.

Turning to `O=C(O)/C(=C/c1ccccc1)c1ccccc1`, the growth inhibition is -33.5%.

On to `O/N=C1/CCCCc2ccccc21`, for which the growth inhibition was -14.4%.

`Cn1c(=O)c2c(nc(C(=N)SCC(=O)O)n2C)n(C)c1=O`: the growth inhibition was -44.8%.

For `Cc1nc2c(cc1C(=O)N/N=C/c1ccc([N+](=O)[O-])cc1)c(=O)n(C)c(=O)n2C`, the growth inhibition was -50.9%.

In the case of `Cc1cccnc1C(=O)O.[Cu+2]`, the growth inhibition was -32.8%.

The next test can be described thus: NCI Yeast Anticancer Drug Screen. Data for the mlh1 rad18 strain (AID 175). The conditions noted are these: S. cerevisiae mlh1 rad18 strain growth inhibition; at 50.0 µM; active compounds read high. In short, it runs like this: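 A repair-deficient yeast strain is exposed to test compound, and growth is scored relative to vehicle-treated controls.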
Turning to `O=C(NCCCCCCNC(=O)NCc1ccco1)NCc1ccco1`, the growth inhibition is -19.9%.

Consider `c1ccc(COC(c2ccccc2)(c2ccccc2)c2ccccc2)cc1`, for which the growth inhibition was 27.9%.

For `O=S(=O)(O)C(c1ccccc1)C(O)c1ccccc1` (stereo unspecified), the growth inhibition is -0.25%.

Regarding `Nc1nc(N)c2nc(-c3ccc(O)cc3)c(-c3ccc(O)cc3)nc2n1`, the growth inhibition is -13.6%.

As to `CCOCCC(=N)OCC`, the growth inhibition is 13.6%.

Take `CC(NC(=O)NCCCl)C1CC1` (stereo unspecified): the growth inhibition was -0.8%.

On to `CC1OCC2CC3(O1)OC3C(COCC1OC3COC(C)OC4(C3)OC14)O2` (stereo unspecified), for which the growth inhibition is -14.9%.

Take `c1ccc(-c2cc(-c3ccncc3)c(-c3ccccc3)nn2)cc1`: the growth inhibition was 36.4%.

As for `NC(=O)NC(=O)OCCOC(=O)NC(N)=O`, the growth inhibition was -13.2%.

With `NCc1cnccn1`, the growth inhibition was -1.85%.

With `C=CCC(C(=C)C)(C(=O)OCC)C(=O)OCC`, the growth inhibition is -31.9%.

Regarding `O=C(O)C1CCC(C(=O)O)S1` (stereo unspecified), the growth inhibition was 16.1%.

In the case of `Cc1ccc(NC(=O)Oc2ccc(C#N)cc2)cc1Cl`, the growth inhibition was 27.1%.

As to `CCC(=O)OC1(C(=O)OC)CCN(C)CC1`, the growth inhibition is 10.4%.

Consider `Cc1ccc(NC(=O)C(C)S)cc1` (stereo unspecified), for which the growth inhibition is 32.4%.

On to `Cc1ccc2cccc(OC(=O)Nc3cc(Cl)c(Cl)cc3Cl)c2n1`, for which the growth inhibition was 3.9%.

As to `CCC(=O)C(C)C1(C(=O)OC)NC(=S)NC(=O)C1C#N` (stereo unspecified), the growth inhibition is -6.1%.

For the compound `CCNC(=O)CCN(C(=O)O)S(=O)(=O)c1ccc(NC(=O)c2ccccc2)cc1`, the growth inhibition was -13.9%.

With `Cc1cnc(-c2ccccc2)o1`, the growth inhibition is -12.7%.

In the case of `C=CCCCCCCCCC(=O)NCC1CCCCO1` (stereo unspecified), the growth inhibition was 58.1%.

`N#C/C(=C\c1ccc(C#N)cc1)C(=O)O`: the growth inhibition is 9.55%.

In the case of `CCOC(=O)C(NC(=O)Cc1ccccc1)C(=O)OCC`, the growth inhibition was -17.9%.

Consider `Cc1ccc2c(c1)C(c1ccccc1)(c1ccccc1)OC2`, for which the growth inhibition is 13.6%.

Regarding `N#CCCN(CCC#N)c1ccc(/C=C2\N=C(CN3C(=O)c4ccccc4C3=O)OC2=O)cc1`, the growth inhibition is 7.55%.

Consider `c1ccnnc1`, for which the growth inhibition is 4.25%.

For `CCc1ccc(O[Si](C)(C)C)cc1`, the growth inhibition is -3.9%.

On to `c1ccc(SCCP(CCP(c2ccccc2)c2ccccc2)c2ccccc2)cc1` (stereo unspecified), for which the growth inhibition was 57.1%.

Regarding `C/C(N=NS(=O)(=O)c1ccc(C)cc1)=C1\C=CC=CN1O`, the growth inhibition is -11.9%.

With `Cc1c(C(=O)O)[nH]c(=O)[nH]c1=O`, the growth inhibition is -12.1%.

As to `COC(=O)c1sc(C(=O)OC)c2c1CSC2`, the growth inhibition is 13.2%.

Regarding `c1ccc(Cn2cccc2N=Nc2ccccc2)cc1`, the growth inhibition was 14.3%.

In the case of `O=COCCc1ccccc1`, the growth inhibition is 3.7%.

For the compound `O=C(O)CCc1ccc(NC(=O)CCl)cc1`, the growth inhibition is 14.7%.

On to `O=C(/C=C/c1ccccc1)NC1C=Nc2ccc(Cl)cc2NC1=O` (stereo unspecified), for which the growth inhibition is 26.2%.

Consider `C/C=C/c1ccc(O)c(OC)c1`, for which the growth inhibition is -9.3%.

In the case of `O=C(O)/C(=C/c1ccccc1)c1ccccc1`, the growth inhibition is 26.8%.

Take `O/N=C1/CCCCc2ccccc21`: the growth inhibition is -15.2%.

Take `Cn1c(=O)c2c(nc(C(=N)SCC(=O)O)n2C)n(C)c1=O`: the growth inhibition is 3.8%.

Turning to `Cc1nc2c(cc1C(=O)N/N=C/c1ccc([N+](=O)[O-])cc1)c(=O)n(C)c(=O)n2C`, the growth inhibition was 18.1%.

For `Cc1cccnc1C(=O)O.[Cu+2]`, the growth inhibition was -7.4%.

The record behind these values is PubChem BioAssay (NCI).
